# Assay results from PubChem BioAssay (NCATS).
# Values joined by “and” are separate entries in the source; they are usually repeats but may differ in a detail not shown here. Equal values may be shown once. Inconclusive results are not listed. Entries that show only a call come without a potency. Unmarked numbers belong to inactive results. Active and inactive are the calls of the source. Calls follow the shape of the dose curve; as a rule, active = well fitted curve in the direction sought with a large enough effect; inconclusive = small, poorly fitted or top-dose-only effect, or another doubt; inactive = no such curve, though single readings can be large; an effect the other way counts as inactive or inconclusive.
# Legend:
# [1] = target: Cytochrome P450 3A7 (Homo sapiens) (UniProt P24462); assay: Cytochrome P450 family 3 subfamily A member 7 (CYP3A7) small molecule antagonists: luciferase biochemical qHTS assay (AID 1963596); also: nearly all actives have a fitted effect of over 40% in size
# Method in brief: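 Compounds were screened in qHTS format for interference with CYP3A7 turnover of a proluciferin substrate. Reactions ran 1 h at room temperature after NADPH regeneration solution was added, then luciferin product was detected by luminescence.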
# [2] = Viability qHTS for spleen associated tyrosine kinase inhibitor (SYKi) naive MV4-11 cells (AID 1963823); also: nearly all actives have a fitted effect of over 40% in size; also: potency is read from the fitted curve at half-maximal effect
# Method in brief: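 Read-out: CellTiter-Glo luminescence. Exposure: 72 hr, 37 C, 5% CO2, 95% humidity. Cells: MV4-11 without SYK inhibitor history, 500/well, qHTS format.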
# [3] = Viability qHTS for spleen associated tyrosine kinase inhibitor (SYKi) drug resistant MV4-11 cells (AID 1963824); also: nearly all actives have a fitted effect of over 35% in size; also: potency is read from the fitted curve at half-maximal effect
# Method in brief: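 CellTiter-Glo luminescence, read 10 min after reagent addition, reports viability after a 72 hr compound exposure. Cells are an MV4-11 line made resistant to SYK inhibition, seeded at 500 per well onto compound-containing plates.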
# [4] = Cellular viability qHTS for adrenocortical cancer (ACC) cell line SW-13 (AID 1963989); settings: SW-13 ACC cells viability, CellTiter-Glo, 48 h; activity (max response): stronger effect = lower value; also: nearly all actives have a fitted effect of over 65% in size; also: potency is read from the fitted curve at half-maximal effect;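 as to activity (max response): cells grown in serum-free medium with ITS supplement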
# Method in brief: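 Viability was read as CellTiter-Glo luminescence after 48 h compound treatment (up to 46 uM final) of SW-13 cells grown serum-free; titration curves were fit with a four-parameter logistic model to give IC50 and efficacy.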
# [5] = Cellular viability qHTS for adrenocortical cancer (ACC) cell line NCI-H295R (AID 1963990); also: nearly all actives have a fitted effect of over 60% in size; also: potency is read from the fitted curve at half-maximal effect
# Method in brief: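 CellTiter-Glo ATP luminescence, read 48 h after compound addition, measured viability of NCI-H295R adrenocortical cells grown serum-free with ITS. Final concentrations spanned up to 46 uM. Data normalized to DMSO and doxorubicin, fitted for IC50 and maximal response.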
# Chain of Cytochrome P450 3A7 (Homo sapiens) (P24462 whole entry, looked up): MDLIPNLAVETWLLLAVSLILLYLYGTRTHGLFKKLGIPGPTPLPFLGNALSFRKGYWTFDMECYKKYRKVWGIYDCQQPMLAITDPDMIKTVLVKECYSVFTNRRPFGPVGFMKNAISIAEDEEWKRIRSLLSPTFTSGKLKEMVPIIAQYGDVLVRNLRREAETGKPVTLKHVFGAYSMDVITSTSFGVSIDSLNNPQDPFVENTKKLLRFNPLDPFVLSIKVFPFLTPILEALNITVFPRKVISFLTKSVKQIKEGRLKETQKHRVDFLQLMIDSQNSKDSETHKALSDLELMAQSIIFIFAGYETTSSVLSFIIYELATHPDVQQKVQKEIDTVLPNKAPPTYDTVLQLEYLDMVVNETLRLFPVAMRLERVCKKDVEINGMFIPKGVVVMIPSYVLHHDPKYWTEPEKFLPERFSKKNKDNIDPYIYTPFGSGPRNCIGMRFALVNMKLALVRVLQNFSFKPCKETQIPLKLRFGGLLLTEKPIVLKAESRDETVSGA
SMILES,Potency [1],Potency [2],Potency [3],activity (max response) [4],Potency [5],Potency [4]
C[N+]1(C)[C@@H]2CC(OC(=O)[C@H](CO)c3ccccc3)C[C@H]1[C@@H]1O[C@@H]12 (some centres undefined),inactive,inactive,inactive,8.81% and 11.1%,inactive,
CCN(CC)CCNC(=O)COc1ccc(Cl)cc1,inactive,inactive,inactive,6.48%,inactive,
COC(=O)c1cccnc1,inactive,inactive,inactive,5.78%,inactive,
O=C(O)COc1nn(Cc2ccccc2)c2ccccc12,inactive,inactive,inactive,10.3%,inactive,
CCCCCCCCCCCCCCCCCC(=O)OCC(O)CO (centres undefined),inactive,inactive,inactive,5.37%,inactive,
O=C1C(=O)c2ccccc2C(O)=C1C1CCC(c2ccc(Cl)cc2)CC1 (centres undefined),inactive,inactive,inactive,9.49%,inactive,
NCCC(O)(P(=O)(O)O)P(=O)(O)O,inactive,inactive,inactive,6.05%,inactive,
Cc1c(C(=O)NCCO)[n+](=O)c2ccccc2n1[O-],inactive,inactive,inactive,7.59%,inactive,
COC(=O)c1ccc(NC(C)=O)cc1OC,inactive,inactive,inactive,-6.56%,inactive,
CC(=O)NCCCS(=O)(=O)O,inactive,inactive,inactive,5.88%,inactive,
COc1cc2ncnc(Nc3ccc(F)c(Cl)c3)c2cc1NC(=O)/C=C/CN1CCCCC1,inactive,1640 nM (active),1640 nM (active),,4470 nM (active),708 nM (active)
OCCN1C[C@H](O)[C@@H](O)[C@H](O)[C@H]1CO,inactive,inactive,inactive,9.26% and -11.1%,inactive,
C[C@@H]1CCC[C@H](C)N1,inactive,inactive,inactive,4.32%,inactive,
O=C(O)c1cc(-c2ccccc2)nc2ccccc12,inactive,inactive,inactive,10.7%,inactive,
CCCCCCCCCCCCCCCCO,inactive,inactive,inactive,10.1%,inactive,
CCN(CC)CCNC(=O)c1cc(Cl)c(N)cc1OC,inactive,inactive,inactive,-0.158%,inactive,

SMILES,Potency [1],Potency [2],Potency [3],activity (max response) [4],Potency [5],Potency [4]
O=S(=O)(O)c1ccc(O)cc1,inactive,inactive,inactive,11.9%,inactive,
N[C@@H](CCC(=O)N[C@@H](CS)C(=O)NCC(=O)O)C(=O)O,inactive,inactive,inactive,-1.28%,inactive,
CCN(CC)CCNC(=O)c1cc(S(C)(=O)=O)ccc1OC,inactive,inactive,inactive,12.2%,inactive,
COc1ccc(OC)c(C(O)CNC(=O)CN)c1 (centres undefined),inactive,inactive,inactive,12.3%,inactive,
NC(=O)c1cn(Cc2c(F)cccc2F)nn1,inactive,inactive,inactive,10.9%,inactive,
Cc1c(N)cccc1C(F)(F)F,inactive,inactive,inactive,12.6%,inactive,
O=C(O)CCCC[P+](c1ccccc1)(c1ccccc1)c1ccccc1,inactive,inactive,inactive,2%,inactive,
CC(O)CCCCn1c(=O)c2c(ncn2C)n(C)c1=O (centres undefined),inactive,inactive,inactive,7.24%,inactive,
OC[C@H]1O[C@H](O[C@]2(CCl)O[C@H](CCl)[C@@H](O)[C@@H]2O)[C@H](O)[C@@H](O)[C@H]1Cl,inactive,inactive,inactive,-4.41%,inactive,
O=C(O)c1ccccc1-c1ccc(C(F)(F)F)cc1,inactive,inactive,inactive,8.51%,inactive,
COc1cc(/C=C/C(N)=O)cc(OC)c1OC,inactive,inactive,inactive,17.9%,inactive,
CC1(C)[C@@H](OC(=O)CCC(=O)O)CC[C@]2(C)[C@H]3C(=O)C=C4[C@@H]5C[C@@](C)(C(=O)O)CC[C@]5(C)CC[C@@]4(C)[C@]3(C)CC[C@@H]12,inactive,inactive,inactive,2.49%,inactive,
O=C(CN1CCNCC1)NC1CCCCC1,inactive,inactive,inactive,-8.69%,inactive,
CC1(C)O[C@@H]2[C@@H](CO[C@@]3(COS(N)(=O)=O)OC(C)(C)O[C@@H]23)O1,inactive,inactive,inactive,,inactive,
CCOc1cc(NC(C)=O)ccc1C(=O)OC,inactive,inactive,inactive,1.95%,inactive,
